# Most compounds without a hit are left out; they make up all but 19% or so of the library.
# HT1080 IDH1KD tx: toxicity to HT-1080 IDH1 knockdown cells (counter line). HT-1080 IDH1 knockdown viability, ATP luminescence, 48 h. Potency, µM (titrated, usually from 46.1 µM), most hits filed as cytotoxic. 360,000 tested, 2% active
#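 CellTiter-Glo luminescence after 48 h compound exposure at 37 degrees C of IDH1-knockdown HT-1080 cells in 5% FBS RPMI. %Activity scaled between DMSO wells and cell-free media wells, with curves fitted and assigned curve classes.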
# IL-1B inflam inh: inhibitors of inflammasome signaling (IL-1 beta secretion); THP-1 LPS/ATP IL-1B secretion, AlphaLISA, 16 h; active compounds read low; activity change, % at 57.5 µM; 360,000 tested, 4.7% active; in the data active means activity change below about -50%; inconclusive means mostly about -30% to -49%
#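 Secreted IL-1B measured by AlphaLISA bead assay after 16 h compound exposure of THP-1 cells; compounds (final up to 57.5 uM) added 1 h before LPS (250 ng/mL) and ATP (1.25 mM) stimulation; lower signal means less secretion.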
# DT40 TDP1 CPT: growth inhibition of DT40 Tdp1-/-;hTDP1 cells with camptothecin (screen for TDP1 inhibitors); AID 686979; 420,000 tested, 12% active; Potency, µM (doses to about 46.2 µM), hits mostly inhibitors; chicken DT40 Tdp1-/-;hTDP1 cells + 20 nM CPT, ATP luminescence, 48 h; further: nearly all actives have a fitted effect of over 55% in size
#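 Cell growth measured by CellTiter-Glo luminescence after a minimum 48 h, 37 C compound exposure with 20 nM CPT in Tdp1-knockout DT40 cells stably expressing hTDP1, seeded 400/well; qHTS titration format.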
# DT40 TDP1 no CPT: qHTS for Inhibitors of human tyrosyl-DNA phosphodiesterase 1 (TDP1): qHTS in cells in absence of CPT | DT40 Tdp1-/- hTDP1 cells, no CPT, ATP luminescence, 48 h | Potency, µM (series often up to 46.2 µM), usual class: inhibitors | 420,000 tested, 15% active; further: nearly all actives have a fitted effect of over 55% in size
#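 Camptothecin absent (DMSO only). Human TDP1-complemented DT40 knockout cells, 400 cells/well, 37 °C for minimum 48 hr; ATP measured via CellTiter-Glo, 30 min dark incubation, luminescence.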
# ELG1 repair inh: ELG1-dependent DNA repair inhibition; 330,000 tested, 2.3% active; AID 504467; HEK293T ELG1-luciferase reporter, luminescence, 16 h; DNA damage induced by 5-fluorouridine; Potency, µM (titrated, usually from 46.1 µM), hits mostly inhibitors; further: nearly all actives have a fitted effect of over 55% in size
#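 Step one: seed 2,000 cells per well. Step two: pin-transfer compound or DMSO alongside 5-fluorouridine. Step three: incubate 16 hr, 37 °C, 5% CO2. Step four: add ONE-Glo, wait 30 min, read luminescence.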
# HT1080NT lethal: kills 2HG-producing HT-1080-NT fibrosarcoma cells; HT-1080-NT fibrosarcoma viability, CellTiter-Glo ATP luminescence, 48 h; Potency, µM (top dose mostly 46.1 µM), usual class: cytotoxic; 360,000 tested, 1.6% active; AID 686970;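 further: NT is the 2HG producing partner of a matched IDH1 knockdown line; nearly all actives have a fitted effect of over 55% in size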
#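 Luminescent CellTiter-Glo readout after 48 hours of compound exposure at 37 degrees C defined viability of HT-1080-NT cells. Activity was normalized to DMSO wells and cell-free media wells; concentration-response curves were fitted and assigned curve classes.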
# Hits are given with their value; - = inactive; ? = inconclusive; . = not tested or not shown; ! = not active in a repeat. Unless noted, the call rests on the fitted dose curve; in most records, active means well fitted curve in the direction sought with a large enough effect; inconclusive means small, poorly fitted or top-dose-only effect, or another doubt; inactive means no such curve, though single readings can be large; an effect the other way counts as inactive or inconclusive.
SMILES,HT1080 IDH1KD tx,IL-1B inflam inh,DT40 TDP1 CPT,DT40 TDP1 no CPT,ELG1 repair inh,HT1080NT lethal
COC(=O)COc1cc(OCC(=O)OC)c2c(-c3ccccc3)cc(=O)oc2c1,-,-,-,-,-,-
C[C@]12c3[nH]c4cc(-c5ccco5)ccc4c3CCN1C(=O)[C@@H](CC(=O)NCCC1=CCCCC1)C[C@@H]2C(=O)N1CCOCC1,-,-,16µM,21µM,-,-
NN=C1c2cc([N+](=O)[O-])ccc2-c2ccc([N+](=O)[O-])cc21,.,.,.,.,-,.
O=C(CSCc1cnn(-c2ccccc2)c1-n1cccc1)NCc1cccc(Cl)c1,.,.,16µM,23µM,.,.
Cc1ccc(CSc2nnc(-c3ccccn3)n2Cc2cccs2)cc1,?,-,?,?,.,?
CC(C)[N+]1=C2C=CC=CC=C2SC12C([N+](=O)[O-])=CC(=[N+]([O-])[O-])C=C2[N+](=O)[O-] (centres undefined),-,-,?,?,?,-
COc1ccc(C(=O)Nc2ccc3ccccc3c2)c(OC)c1,-,-,?,?,?,-
CC(C)CCn1c(=O)c2sccc2n2c(CCCC(=O)NC(C)c3ccccc3)nnc12 (centres undefined),.,.,-,?,.,.
CCCCN(CC)CCCNC(=O)c1ccc2c(c1)NC(=O)CN2C,.,.,-,-,.,.
CN(C)c1cccc(-c2cc(Nc3ccc(C(C)(C)C)cc3)ncn2)c1,-,-,21µM,?,.,-
Cc1ccc2nc(NC(=O)c3cccs3)sc2c1,-,-,-,-,?,-
CCOC(=O)Cc1csc(NC(=O)c2ccc(Cl)s2)n1,-,-,?,?,-,-
c1ccc2cc(OCCCn3ccnc3)ccc2c1,-,?,-,?,?,-
CN1CCN(c2ccc(NC(=O)c3ccc(C#N)cc3F)cc2Cl)CC1,-,-,-,?,-,-
CCOC(=O)C(C)(C)N(Cc1ccc(C)cc1)S(=O)(=O)c1ccc(Cl)c([N+](=O)[O-])c1,?,-104,15µM,13µM,?,?
N#Cc1cc([N+](=O)[O-])ccc1NC(=O)COC(=O)C1CC2CCCC(C1)C2=O (centres undefined),-,-,-,?,9.2µM,-
Cc1cccc(Nc2nc(N)nc(CN3CCC(C(N)=O)CC3)n2)c1C,-,-,-,-,-,-
COCCCNc1oc(-c2ccc(COc3ccc(Cl)cc3)o2)nc1C#N,.,.,16.4µM,?,.,.
Cc1ccc(S(=O)(=O)Nc2ccccc2CNc2ccc(Br)cn2)cc1,-,-,?,29µM,-,-
C=Cc1ccc(CSc2nc(-c3ccc(C)cc3)nc3c2Cc2c(CO)cnc(C)c2O3)cc1,.,.,15µM,16µM,.,.
COc1ccccc1C(=O)Nc1ccc(OCC(=O)N2CCCCC2C)cc1 (centres undefined),-,-,-,-,-,-
Cc1ccc(C2CC(c3cccs3)=NN2C(=O)CSC2=NCCS2)cc1 (centres undefined),-,.,?,?,?,-
CCn1c2c(c(=O)n3ncc(C(=O)Nc4ccc(F)cc4Cl)c13)CN(Cc1ccc(OC)cc1)CC2,.,.,?,23µM,.,.
Cc1ccc(C(=O)Nc2cccc(N3C(=O)C4CCC(C)CC4C3=O)c2)cc1 (centres undefined),-,-,-,-,-,-
Oc1ccccc1N=Nc1ccccc1O,?,-,4.61µM,4.61µM,?,?
SMILES,HT1080 IDH1KD tx,IL-1B inflam inh,DT40 TDP1 CPT,DT40 TDP1 no CPT,ELG1 repair inh,HT1080NT lethal
COc1ccccc1CNC(=O)CCc1c(C)c2ccc(OC)c(C)c2oc1=O,.,.,?,-,.,.
O=C(NCCc1ccc(Cl)cc1)C1COc2ccccc2C1 (centres undefined),.,.,-,-,.,.
CCc1nc2ccc(C(=O)N3CCN(C(=O)c4ccco4)CC3)cn2c1N(CC)Cc1cccc(Br)c1,-,-,15µM,23µM,.,-
O=C(Nc1nc(-c2cccs2)cs1)c1ccc(Cl)cc1,?,-,26µM,15µM,-,?
Cc1ccc(NC(=O)c2cc(S(=O)(=O)NCCc3ccc(Cl)cc3)ccc2F)cc1,.,.,?,13µM,.,.
Cc1cc2c(cc1S(=O)(=O)Nc1cccc(F)c1)n(C)c(=O)c(=O)n2C,-,-,-,-,-,-
COc1ccc(C(=O)/C=C/c2ccc(OC)cc2OC)c(O)c1,-,-,?,?,?,-
Cc1ccc(OCC(=O)OCC(=O)Nc2ccc3c(c2)OCO3)cc1C,-,-,-,-,-,-
CCOC(=O)N1CCN(Cc2nc3c(c(=O)n(C)c(=O)n3C)n2Cc2cccc(C)c2)CC1,-,-,-,?,18.4µM,-
Cc1ccc(S(=O)(=O)NCC(=O)OCc2csc(-c3ccccc3)n2)cc1,-,-,?,?,?,-
Cc1cc(/C=N/NC(N)=S)c(C)n1-c1cccc(Cl)c1,-,-,13µM,16µM,-,-
Nc1c([N+](=O)[O-])cc2c3c(cccc13)CC2,?,-,-,-,.,-
COc1ccc(COc2ncnc3ccc(Br)cc23)cc1F,-,-65.0,-,-,-,-
Cc1ccc(NC(=S)NC(NC(=O)c2ccccc2C)C(Cl)(Cl)Cl)c(C)c1 (centres undefined),?,-,?,?,?,?
Cc1nn(C)c(Nc2ccc(Br)cc2)c1Br,?,-55,15µM,18µM,?,-
CC1(c2ccc([N+](=O)[O-])cc2)NC(=O)NC1=O (centres undefined),-,-,-,-,-,-
CCN1C(=O)[C@H]2[C@@H](c3ccc(-c4cccc(Cl)c4)c(OC)c3)N[C@@](Cc3ccccc3)(C(=O)OC)[C@H]2C1=O,-,?,?,18µM,-,-
COc1ccc(-c2cc(=O)c3c(O)cc(O)cc3o2)cc1,-,?,?,24µM,?,-
O=C(NCCc1c[nH]c2ccccc12)C(=O)Nc1cc2c3c(c1)CC(=O)N3CCC2,?,-,?,?,?,-
NC(=NCCCCCCN=C(N)/N=C(\N)Nc1ccc(Cl)cc1)/N=C(\N)Nc1ccc(Cl)cc1,18µM!,-100!,16µM!,13µM!,-,15µM!
CCC1C/C(=C\c2cccnc2)C(=O)/C(=C/c2cccnc2)C1 (centres undefined),?,?,3.3µM,4.6µM,2.6µM,?
CCn1c(C(C)NC(C)=O)nc2ccccc21 (centres undefined),-,-,-,-,-,-
Cc1cccc(NC(=O)CSc2nc3ccccc3nc2N2CCC(C)CC2)c1,.,.,21µM,21µM,.,.
COc1ccc(CCN2C(=O)c3ccccc3C2c2nnnn2-c2c(C)cccc2C)cc1OC (centres undefined),-,-,23µM,12µM,.,-
O=C(Nc1cc(C(F)(F)F)ccc1N1CCCCC1)c1ccc(Br)o1,-,-,18.4µM,?,-,-
O=C(Nc1nc(-c2ccccn2)cs1)C1CC1,-,-,23µM,18µM,?,-
